# Results from the supplement of paper PMC3334620.
# Over roughly 33,000 sequences, “E-score (-0.5 to 0.5)” has its median near -0.054; the highest 2% begin near 0.39. Shown is part of a subset that was picked to be rich in the highest values.
# Target: Ylr278c (UniProt Q05854)
# Assay: PBM E-score (8-mer binding enrichment) (E-score (-0.5 to 0.5)); higher = stronger / more preferred TF binding
# Settings: protein concentration: 200 nM; construct: GST-DNA-binding domain
# Summary of the method: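 Yeast transcription factors carrying a GST tag, as full-length proteins or DNA-binding domains, were produced by PURExpress in vitro transcription/translation. About 100-200 nM protein was applied to universal all-10-mer Agilent arrays, double-stranded by primer extension on fresh or once-stripped slides. Bound protein was detected with fluorescent anti-GST, and scans were normalised with masliner. The Universal PBM Analysis Suite gave each ungapped eight-base word, pooled with its reverse complement, an E-score, a modified Wilcoxon-Mann-Whitney statistic.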
# Sequence of UniProt Q05854 (Q05854 whole entry): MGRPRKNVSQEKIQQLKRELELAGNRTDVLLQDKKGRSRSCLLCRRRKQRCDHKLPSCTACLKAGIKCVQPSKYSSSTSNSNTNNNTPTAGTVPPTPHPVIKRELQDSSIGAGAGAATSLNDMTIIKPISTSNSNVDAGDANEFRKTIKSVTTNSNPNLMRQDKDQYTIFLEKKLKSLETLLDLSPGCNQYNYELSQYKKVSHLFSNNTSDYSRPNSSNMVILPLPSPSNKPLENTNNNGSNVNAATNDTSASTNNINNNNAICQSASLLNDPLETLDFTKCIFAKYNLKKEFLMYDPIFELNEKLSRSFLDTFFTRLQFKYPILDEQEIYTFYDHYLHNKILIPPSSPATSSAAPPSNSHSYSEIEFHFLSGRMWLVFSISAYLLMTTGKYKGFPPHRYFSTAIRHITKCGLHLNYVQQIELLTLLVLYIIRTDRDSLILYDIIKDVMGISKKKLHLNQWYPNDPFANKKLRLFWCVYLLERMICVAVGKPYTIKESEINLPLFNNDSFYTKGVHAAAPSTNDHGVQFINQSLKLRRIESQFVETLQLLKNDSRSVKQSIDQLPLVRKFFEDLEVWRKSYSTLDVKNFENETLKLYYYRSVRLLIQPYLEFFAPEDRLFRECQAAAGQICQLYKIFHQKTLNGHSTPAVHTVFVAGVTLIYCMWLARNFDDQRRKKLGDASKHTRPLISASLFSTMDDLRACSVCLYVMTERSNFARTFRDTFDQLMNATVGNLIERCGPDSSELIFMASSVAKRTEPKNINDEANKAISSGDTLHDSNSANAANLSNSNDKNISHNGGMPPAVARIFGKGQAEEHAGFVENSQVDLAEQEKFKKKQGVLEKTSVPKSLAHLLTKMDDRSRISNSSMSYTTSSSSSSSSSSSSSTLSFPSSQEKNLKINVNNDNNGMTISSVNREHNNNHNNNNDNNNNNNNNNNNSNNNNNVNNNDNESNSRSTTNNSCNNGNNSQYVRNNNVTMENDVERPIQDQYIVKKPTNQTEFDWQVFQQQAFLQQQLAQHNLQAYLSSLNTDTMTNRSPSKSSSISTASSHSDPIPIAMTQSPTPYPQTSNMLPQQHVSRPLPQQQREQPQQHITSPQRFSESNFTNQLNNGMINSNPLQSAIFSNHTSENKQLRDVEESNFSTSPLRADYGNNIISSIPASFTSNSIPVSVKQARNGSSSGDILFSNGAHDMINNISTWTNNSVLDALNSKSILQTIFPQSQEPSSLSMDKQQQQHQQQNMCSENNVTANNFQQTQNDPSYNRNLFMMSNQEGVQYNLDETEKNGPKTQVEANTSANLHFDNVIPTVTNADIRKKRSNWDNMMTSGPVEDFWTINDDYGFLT
row,Sequence,PBM E-score
1,AATACCGG,0.416
2,GTGTCCGA,0.374
3,GTCCGCAA,0.334
4,GAGTTCCC,0.0904
5,AGGCTTAA,-0.00203
6,ATCCGATC,0.37
7,AGATTGGG,0.0161
8,ATGCACAC,-0.153
9,CACGGACC,0.282
10,TATTCCAA,-0.177
11,AACTTATA,0.0873
12,AAGTGGGG,0.0493
13,AACCTCCT,-0.122
14,AATACCTG,-0.107
15,CCGGGGAA,0.399
16,CCCGACGA,0.213
17,CCGTCCCG,0.348
18,ATTCCAGA,0.0166
19,ATGGCCAT,0.0373
20,AAGTCCTA,0.0365
21,CTAAAGAC,-0.12
22,CCCTTAGA,-0.393
23,CGGACCGA,0.409
24,GCGTCGAA,-0.0135
25,TCCTTGAA,-0.227

row,Sequence,PBM E-score
1,GACCTAAC,0.0677
2,GGCGCGGA,0.352
3,TGTCGGAA,0.384
4,CGACCACG,0.0345
5,CCGGACGG,0.396
6,ACTCTAAT,-0.121
7,CCGGTCCG,0.45
8,TACCGGAA,0.397
9,TCCCGAAA,0.238
10,TCTCGAAA,-0.21
11,GCCGGGAC,0.255
12,ATACCCCC,0.0218
13,GATTCCGA,0.413
14,CGGACAAG,0.383
15,ACGGACGA,0.177
16,CACCCCGA,0.29
17,TCAGAGCA,-0.282
18,GATCCGGC,0.407
19,GACGGTAA,0.127
20,CTCCGTAC,0.358
21,ATCCGCCA,0.196
22,ATGGATGC,-0.0459
23,CGCGCTTA,0.0847
24,CCAGCATC,-0.0271
25,CCGCGCAG,0.274

row,Sequence,PBM E-score
1,GCGTCCGA,0.292
2,TCCTCCCA,0.0879
3,ATATCTCA,0.0231
4,AGACCCAC,-0.00095
5,ATACCGGA,0.405
6,CAGTGGCG,0.0163
7,CGGGGTTA,0.437
8,ATTTATCC,0.163
9,GAGGCTTA,-0.0425
10,GCATCGGC,0.308
11,CCGCGCCG,0.4
12,CTCCGGTA,0.47
13,TCCCCGGA,0.435
14,CTGGAGTC,-0.0908
15,AGTTCGGG,0.281
16,AACTCTTC,-0.204
17,CGGCCTTC,0.394
18,AGGTCCAG,-0.113
19,CAAGTCCC,-0.108
20,ACTCCGCA,0.452
21,AAGAAAGA,-0.0469
22,CTTCCGCC,0.343
23,AAGCCCGG,0.416
24,AGACTCCC,-0.167
25,CCAACTGG,-0.22

row,Sequence,PBM E-score
1,AACGGACC,0.251
2,CGACGCAA,0.114
3,CGTAAGGC,-0.161
4,ACTTCCGC,0.342
5,CACCCCCG,0.145
6,ACAGACTC,-0.109
7,CTCCGTTA,0.347
8,GAGCGCTC,0.0431
9,CCGGATTC,0.405
10,AGACGGAT,0.176
11,ACTTCACT,-0.0406
12,GAGGGTCC,0.173
13,CCTCTCCG,0.333
14,CGAATGTC,0.101
15,ATTCGGAA,0.36
16,CCGGAGCA,0.473
17,CATTGGCA,-0.208
18,CCTGACTA,-0.0923
19,TAAAGAAA,0.0382
20,AACAACAC,-0.0906
21,AAATTCCG,0.471
22,CAGCGGAG,0.408
23,CGAAAGGC,0.0796
24,CCCGAAGA,0.156
25,ACATCGGA,0.377

row,Sequence,PBM E-score
1,AAATGTGA,-0.146
2,AACGGACA,0.321
3,AGTTGGTA,-0.238
4,AACTTCCG,0.433
5,GGTCCGAC,0.39
6,ATCCCCGA,0.379
7,ACTAACGC,0.0051
8,AACGGAAG,0.0937
9,CAACCGGA,0.414
10,CCACAATC,0.0776
11,CCGCACAC,0.0213
12,AGCCGGAT,0.404
13,GGGCTACA,-0.0376
14,CAACAAAG,-0.189
15,CACGGAGA,0.429
16,CATCACGC,0.0744
17,ACACCGGA,0.416
18,CTTTGCCC,-0.139
19,CGGACGGA,0.397
20,CATCTCCA,0.0295
21,AGGACAAA,-0.0109
22,ACACCAAC,-0.126
23,GACGCTGA,-0.214
24,CGAGACCG,0.233
25,AGACTTCG,-0.137

row,Sequence,PBM E-score
1,GCGGCCGA,0.188
2,CTCTGCTA,-0.128
3,GGATCGCA,-0.0558
4,CACCGCTG,-0.0372
5,AGGCCTAC,-0.167
6,ACAGGCCG,0.156
7,ACAACTCC,0.295
8,AATCCCCC,0.0792
9,CCGACGCG,0.394
10,AGGAAGTC,-0.156
11,GTCCGGAC,0.455
12,AACCCCCG,0.26
13,GACTGCTA,-0.277
14,GCTAGATA,-0.085
15,AGCTCCTC,-0.144
16,AATCCAGT,0.108
17,TCCGATAA,0.428
18,ACCTCCTC,-0.0564
19,CTACTTTC,-0.0554
20,ATTCCAGC,-0.104
21,CCGGTCCA,0.21
22,AGGGGATG,-0.112
23,GGGTCGCA,0.139
24,GATCTGGC,0.0483
25,CAGTATGG,-0.195

row,Sequence,PBM E-score
1,GTCCGCGA,0.313
2,CCTCGGCA,0.25
3,ATCCGCGA,0.253
4,GTCAACTA,-0.084
5,ACGGCCGG,0.33
6,ATCCCGAG,0.308
7,GCGTCTTA,-0.209
8,CTGCAGCA,-0.151
9,GCTCAGGA,-0.173
10,GCTACCCA,-0.196
11,GGCGGAGA,0.444
12,ATGGAGTG,-0.0888
13,TCCGAGAA,0.421
14,ACGGAGAC,0.39
15,CCGGGACC,0.408
16,GCCTATAA,-0.116
17,AATCCCCA,-0.0702
18,CGGGCGGA,0.405
19,CTCCTCAC,-0.185
20,CGGGTGAG,0.167
21,CCGGGATC,0.411
22,ATAGTGAT,-0.203
23,GGCCGCAC,0.23
24,TACGAGTA,-0.0577
